Apoferritin bind: binds horse apoferritin like a general anesthetic | P02791 | apoferritin/1-aminoanthracene competitive binding, fluorescence | Potency, µM (highest dose often 77.5 µM), for the others: at the highest dose activity change, negative = displacement, usual class: inhibitors | actives 0.074% (n = 350,000) | AID 485281; also: % is scaled to controls: 0 for no effect and ±100 for the full control effect; nearly all actives have a fitted effect of over 20% in size
Target sequence (P02791 2-175 limits assumed): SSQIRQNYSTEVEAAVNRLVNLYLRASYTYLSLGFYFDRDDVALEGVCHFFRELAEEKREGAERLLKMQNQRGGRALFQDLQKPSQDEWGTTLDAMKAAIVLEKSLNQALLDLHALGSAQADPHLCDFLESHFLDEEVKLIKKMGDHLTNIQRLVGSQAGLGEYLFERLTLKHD
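10 uM apoferritin + 50% sat. 1-AMA, PBS; cpd 10 min RT; Ex380/Em535 endpoint; normalized to free probe vs complex; 4-param Hill fit; propofol titration as pos. ctrl.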
12-LOX inh: ALOX12 (human) lipoxygenase inhibition | P18054 | purified 12hLO, xylenol orange hydroperoxide absorbance | Potency, µM (titrated, usually from 108 µM), for the others: at the top dose activity change, negative = inhibition, most hits filed as inhibitors | actives 1.1% (n = 580,000) | AID 1671190; also: % is scaled to controls: 0 for no effect and ±100 for the full control effect
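Purified human 12hLO (150 nM final) in 25 mM Hepes, 0.01% Triton X-100, pH 7.0 was preincubated 15 min at room temperature with compound. Then 40 uM arachidonic acid was added, 30 min. Hydroperoxide was read by Fe-XO absorbance ratio 573/405 nm.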
TrxR1 inh: inhibitors of rat thioredoxin reductase 1; recombinant rTrxR1, NADPH fluorescence consumption, selenite substrate; Potency, µM (series often up to 114 µM), for inactives: at the top dose activity change, negative = inhibition, actives largely listed as inhibitors; actives 1% (n = 390,000); AID 588453; also: % is scaled to controls: 0 for no effect and ±100 for the full control effect; nearly all actives have a fitted effect of over 65% in size
Target sequence (O89049 whole entry, looked up): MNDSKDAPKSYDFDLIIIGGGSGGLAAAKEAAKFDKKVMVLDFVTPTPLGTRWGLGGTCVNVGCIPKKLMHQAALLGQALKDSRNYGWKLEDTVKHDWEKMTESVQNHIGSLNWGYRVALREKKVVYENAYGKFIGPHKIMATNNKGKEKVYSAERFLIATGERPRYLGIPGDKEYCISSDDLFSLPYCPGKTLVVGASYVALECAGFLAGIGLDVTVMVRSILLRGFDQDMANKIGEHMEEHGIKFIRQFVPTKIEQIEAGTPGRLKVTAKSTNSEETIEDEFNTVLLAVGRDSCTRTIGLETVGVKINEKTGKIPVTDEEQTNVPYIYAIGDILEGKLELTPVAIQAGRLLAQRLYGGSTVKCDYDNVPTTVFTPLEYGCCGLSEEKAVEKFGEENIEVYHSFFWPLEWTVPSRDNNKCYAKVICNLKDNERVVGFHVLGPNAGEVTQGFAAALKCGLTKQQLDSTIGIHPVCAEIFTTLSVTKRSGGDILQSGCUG
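Rat TrxR1 (90 nM in the dispensed reagent) was pre-reduced with 400 uM NADPH for 5 min at room temperature, then incubated with compound for 15 min. After 400 uM selenite was added, NADPH fluorescence (Ex 340/Em 450 nm) was followed for 8 min.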
Glioma ERSR ind: ER stress response induction in glioma | AID 602332 | actives 0.02% (n = 420,000) | Potency, µM, without a hit: at the highest dose activation, most hits filed as activators | U87-MG GRP78 promoter luciferase reporter, 16 h; also: series mostly up to about 76 µM; % of control where 0% means no effect; nearly all actives have a fitted effect of over 35% in size
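Stably transfected U87-MG glioma cells carrying a GRP78-based luciferase sensor; 16 h compound incubation. Luminescence end-point read 10 min after Bright-Glo addition at room temperature.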
mIDH1 inhibitor: inhibitors of human mutant IDH1 R132H | O75874 | IDH1-R132H enzyme, NADPH consumption, diaphorase/resazurin fluorescence | Potency, µM (top dose mostly 76.6 µM), without a hit: at the highest dose activity change, negative = inhibition, most hits filed as inhibitors | actives 0.093% (n = 390,000); also: % is scaled to controls: 0 for no effect and ±100 for the full control effect; nearly all actives have a fitted effect of over 65% in size
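IDH1-R132H (0.5 ug/mL) preincubated 30 min with compound, then NADPH (0.016 mM) and alpha-KG (2 mM) added; 80 min at RT, pH 7.5. Remaining NADPH coupled via diaphorase/resazurin to fluorescence (540/590 nm); concentration-response curves normalized to no-enzyme control.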
TrxR1 substrate: is turned over as a substrate by rat TrxR1; Potency, µM (doses to about 114 µM), for inactives: at the highest dose activity change, negative = substrate turnover; purified TrxR1 substrate turnover, NADPH consumption readout; AID 588456; actives 0.01% (n = 390,000); also: % is scaled to controls: 0 for no effect and ±100 for the full control effect; nearly all actives have a fitted effect of over 50% in size
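Rat TrxR1, dispensed at 90 nM, was prereduced with 400 uM NADPH (final) for 5 min at ~22 deg C, then incubated with compound 15 min before 400 uM selenite. A first-read NADPH fluorescence drop versus no-compound background flagged substrates.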
Starred values were filed as active, the others as inactive; ? = inconclusive; nt = no result shown; [ ] = remark or other dose. This is a sample that favours compounds with a hit; in the whole collection about 1.7% have one here. Calls follow the shape of the dose curve; as a rule, active = well fitted curve in the direction sought with a large enough effect; inconclusive = small, poorly fitted or top-dose-only effect, or another doubt; inactive = no such curve, though single readings can be large; an effect the other way counts as inactive or inconclusive. Potency is read from the fitted curve at half-maximal effect.

SMILES	Apoferritin bind	12-LOX inh	TrxR1 inh	Glioma ERSR ind	mIDH1 inhibitor	TrxR1 substrate
O=C(CCl)Nc1cccc2ncccc12	5%	-14%	50µM*	?	8%	-4%
O=C1S/C(=C/c2ccc(N3CCOCC3)o2)C(=O)N1Cc1ccc(F)cc1	-10%	10µM*	8.9µM*	0%	13%	-4%
O=C(CSc1nnc(-c2ccc(Cl)cc2)n1Cc1ccco1)c1cccs1	-18%	?	35µM*	2%	5%	-6%
COC(=O)C1=C(C)N(c2cccc(C)c2)C(=S)NC1c1ccc(C)s1 (centres undefined)	nt	35µM*	nt	nt	nt	nt
C(=C\c1ccccc1)/C=N/Nc1nc2ccccc2s1	-11%	11%	13%	3%	8%	5%
O=C(Nc1cccc(F)c1)c1cc(-c2ccc[nH]2)n[nH]1	nt	20µM*	nt	nt	nt	nt
O=C(C1=C(O)C(=O)N(CC2CCCO2)C1c1ccccc1Cl)c1ccco1 (centres undefined)	-9%	32µM*	5%	-2%	7%	-7%
COc1cc(NC(=S)Nc2ccccn2)cc(OC)c1	-14%	32µM*	-7%	-1%	-1%	-1%
O=C(N/N=C/C=C/c1ccco1)C(O)c1ccccc1 (centres undefined)	nt	?	13µM*	-1%	8%	-3%
CSCCC(NC(=O)c1ccc(Cl)cc1)C(=O)OCC(C)=O (centres undefined)	0%	-1%	2%	-2%	3%	-9%[57.1 µM]
O=C(CN1C(=O)NC(c2ccccc2Cl)C2=C1COC2=O)Nc1cccc(C(F)(F)F)c1 (centres undefined)	nt	-7%	nt	nt	nt	nt
COc1ccccc1NC(=S)NC(=O)/C=C/c1ccco1	-1%	40µM*	20µM*	-1%	5%	-3%
COc1cccc(CN2C(=O)C3(SCC(=O)N3c3ccc(F)cc3)c3ccccc32)c1 (centres undefined)	11%	-10%	9%	-2%	9%	-5%
O=C1C(=O)N(CCN2CCOCC2)C(c2ccccn2)/C1=C(/O)c1ccc(F)cc1 (centres undefined)	-13%	-5%[57.4 µM]	?	-2%	6%	-10%
COc1ccc(C(=O)c2sc(Nc3ccc(C)cc3)nc2N)cc1OC	nt	-30%	nt	nt	nt	nt
Cc1ccc(/C=C2\SC(N3CCN(C(c4ccccc4)c4ccccc4)CC3)=NC2=O)o1	0%	3.5µM*	?	0%	8%	-14%
O=C(/C=C/c1ccc(-c2ccccc2Cl)o1)c1ccccc1	nt	20µM*	nt	nt	nt	nt
Cc1cc(SCC(=O)N/N=C/c2ccc(O)c(O)c2)nc2ccccc12	?	-12%	15%	?	-22%	3%
Cc1cc2n(n1)SC(Nc1cccc3ccccc13)N2 (centres undefined)	4%	-30%	-19%	8%	-4%	6%
O=c1c(Cl)c(NCCCO)cnn1-c1nc2ccccc2[nH]1	-10%	0%	3.5µM*	-17%	3%	-2%
COc1ccc(C2=CC3=C(Br)C(=O)C(C)(OC(=O)c4cccs4)C(=O)C3=CO2)cc1 (centres undefined)	nt	6.3µM*	50µM*	-2%	-1%	-13%
COc1ccc(CN2C(=O)COC[C@H]2C(=O)NCCc2cccc(C)c2)c(OC)c1	nt	-14%	nt	nt	nt	nt
O=C(CCN1CCC2CCC(C2)C1)c1ccccc1 (centres undefined)	nt	-24%	0.71µM*	-1%	-11%	3%[11.4 µM]
Cc1cccc(OCC(=O)N2CCCC(c3noc(COc4ccccc4)n3)C2)c1 (centres undefined)	nt	38%	nt	nt	nt	nt
Nc1nc2c(s1)C(c1c(Cl)cccc1Cl)CC(=O)N2 (centres undefined)	nt	14µM*	nt	nt	nt	nt
SMILES	Apoferritin bind	12-LOX inh	TrxR1 inh	Glioma ERSR ind	mIDH1 inhibitor	TrxR1 substrate
COc1ccc(/C=C2/C(=O)ON=C2C)cc1Cl	-4%	7.9µM*	?	-2%	0%	-1%
COCC(=O)N1CCC(N(Cc2cccnc2)C2CCOCC2)CC1	nt	39%	nt	nt	nt	nt
CCc1cc(-c2n[nH]c(=S)n2-c2cccc(C)c2)cs1	-24%	32µM*	-8%	-3%	5%	6%
CCOc1ccc(C2Cn3nnc(-c4nc(-c5ccccc5OCC)no4)c3CO2)cc1 (centres undefined)	nt	15%	nt	nt	nt	nt
Cc1ccc(C(=O)C2=C(O)C(=O)N(Cc3ccco3)C2c2cccc(Cl)c2)o1 (centres undefined)	?	25µM*	?	-4%	2%	-12%
CC(C)NC(=O)N[C@H]1CCN2C(=O)c3cc(-c4ccc(F)cc4F)ccc3NC(=O)[C@H]12	nt	3%[176 µM]	nt	nt	nt	nt
CCOC(=O)c1nnn(-c2ccc([N+](=O)[O-])cc2[N+](=O)[O-])c1C	-8%	?	23%	-4%	1%	-1%
OCC1(Cc2ccccc2)CCN(Cc2ccccc2-c2ccco2)CC1	nt	12%	nt	nt	nt	nt
O=C1NCCCCCCN(Cc2ccncc2)[C@@H]2CN(Cc3cccnc3)CC[C@@H]12	nt	131%	nt	nt	nt	nt
COC(=O)[C@@H]1Cc2nc[nH]c2CN1Cc1ccc([N+](=O)[O-])cc1	nt	10µM*	nt	nt	nt	nt
COC(CN(C(=O)CCl)C(C(=O)NC1CCCCC1)c1ccc(C)cc1)OC (centres undefined)	-3%	-12%	40µM*	0%	2%	3%
C=CCOc1ccc(/C(O)=C2\C(=O)C(=O)N(CCOC)C2c2cccnc2)cc1 (centres undefined)	-3%	40µM*	-9%	-1%	1%	-10%
Cc1ccc(NC(=O)c2cc(-c3ccc[nH]3)n[nH]2)cc1F	nt	10µM*	nt	nt	nt	nt
Cc1c(Cl)cccc1NC(=S)NCCC(C)C	6%	0%	-13%	-5%	6%	7%[57.1 µM]

Screens deposited in PubChem BioAssay by National Center for Advancing Translational Sciences (NCATS).
